{"source": "PubChem BioAssay (EPA / NIEHS)", "note": "Inconclusive results are not listed. Active and inactive are the calls of the source. Rule for the calls: active = hit-call score of the fitted dose curve at least 0.9, where 1 is the maximum; inconclusive = response in the unintended direction; inactive = score below 0.9."}
{"molecular_target": "PGR (gene 5241) (UniProt P06401)", "sequence (P06401 whole entry, looked up)": "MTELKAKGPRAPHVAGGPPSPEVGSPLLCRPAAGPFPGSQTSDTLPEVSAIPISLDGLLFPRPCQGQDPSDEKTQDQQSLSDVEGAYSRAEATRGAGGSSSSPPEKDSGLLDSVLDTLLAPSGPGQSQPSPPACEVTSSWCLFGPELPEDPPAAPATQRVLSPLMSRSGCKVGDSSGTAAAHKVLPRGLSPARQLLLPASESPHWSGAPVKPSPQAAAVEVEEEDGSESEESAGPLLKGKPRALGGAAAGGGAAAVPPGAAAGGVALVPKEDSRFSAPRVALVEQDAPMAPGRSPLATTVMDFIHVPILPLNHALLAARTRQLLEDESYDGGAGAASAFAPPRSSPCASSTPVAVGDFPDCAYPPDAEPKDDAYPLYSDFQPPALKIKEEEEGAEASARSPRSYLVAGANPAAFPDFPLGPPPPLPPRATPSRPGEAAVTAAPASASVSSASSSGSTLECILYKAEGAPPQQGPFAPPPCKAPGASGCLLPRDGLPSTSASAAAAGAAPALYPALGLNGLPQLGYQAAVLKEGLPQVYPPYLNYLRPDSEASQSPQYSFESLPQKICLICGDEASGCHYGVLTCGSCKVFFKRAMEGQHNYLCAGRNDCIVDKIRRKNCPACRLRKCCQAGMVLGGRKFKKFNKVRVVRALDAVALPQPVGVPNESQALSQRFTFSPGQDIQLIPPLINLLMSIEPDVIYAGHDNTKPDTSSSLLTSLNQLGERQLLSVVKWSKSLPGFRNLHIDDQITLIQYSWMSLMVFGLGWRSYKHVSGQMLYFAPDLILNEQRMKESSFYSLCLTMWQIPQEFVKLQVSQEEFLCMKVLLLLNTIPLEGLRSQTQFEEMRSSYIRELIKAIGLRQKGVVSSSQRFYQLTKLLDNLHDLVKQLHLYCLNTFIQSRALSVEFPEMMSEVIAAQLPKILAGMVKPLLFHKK", "test": "NVS_NR_hPR: NovaScreen (NVS) Nuclear Receptor Binding Assay for human Progestron Receptor (PR) (AID 2283360);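 note: active means loss of bound radioligand signal versus DMSO baseline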", "procedure": "NVS_NR_hPR is a biochemical, single-readout assay that uses extracted gene-proteins from T47D in a cell-free assay. Measurements were taken 18 hours after chemical dosing in a 96-well plate.NVS_NR_hPR is one of one assay component(s) measured or calculated from the NVS_NR_hPR assay. It is designed to make measurements of radioligand binding, a form of binding reporter, as detected with scintillation counting signals by Lysate-based radiodetection technology.Data from the assay component NVS_NR_hPR was analyzed into 1 assay endpoint. This assay endpoint, NVS_NR_hPR, was analyzed in the positive analysis fitting direction relative to DMSO as the negative control and baseline of activity. Using a type of binding reporter, loss-of-signal activity can be used to understand changes in the binding as they relate to the gene PGR. Furthermore, this assay endpoint can be referred to as a primary readout, because the performed assay has only produced 1 assay endpoint. To generalize the intended target to other relatable targets, this assay endpoint is annotated to the nuclear receptor intended target family, where the subfamily is steroidal.\nBinding assays used specific radioligands (tritiated, iodinated) with non-radioactive competitive displacement ligands in agonist or antagonist protocols (as indicated) and various reference compounds and inhibitors to titrate specific binding to receptors and transporters. Most enzyme assays (CYPs, kinases, phosphatases, proteases, HDACs) used recombinant protein and specific substrates (fluorescence mostly, some colorimetric and radioactive) and inhibitors, followed by a biochemical separation of substrate and product. All assays for the biochemical HTS were initially run in duplicate at a single concentration (10 uM for CYP450 assays and 25 uM for all others). […] Each assay was run with positive and negative controls, and concurrent controls on every plate. The follow-up (secondary) screen tested active chemical-pairs in concentration series, as well as a few additional assays not tested in the primary screen, some selected negative inactives, and several cases re-run in the concentration series for confirmatory purposes."}
{"smiles": "OC(Cc1ccccc1Cl)(Cn1[nH]cnc1=S)C1(Cl)CC1", "note": "(centres undefined)", "outcome": "inactive"}
{"smiles": "CCOC(=O)C(SP(=S)(OC)OC)c1ccccc1", "note": "(centres undefined)", "outcome": "inactive"}
{"smiles": "O=C(N[C@H]1CN2CCC1CC2)c1ccc2c(c1)OCCO2", "outcome": "inactive"}
{"smiles": "CCOP(=O)(OCC)OC(=CCl)c1ccc(Cl)cc1Cl", "AC50": "42.9 µM (active)"}
{"smiles": "O=[N+]([O-])c1ccc(Nc2ccccc2)cc1", "AC50": "37.6 µM (active)"}
{"smiles": "O=C(O)C1(c2ccc3c(c2)OC[C@H](Cc2ccc(-c4ccccc4)cc2)[C@H]3O)CCCC1", "outcome": "inactive"}
{"smiles": "Cc1cc(C(C)(C)c2ccc(O)c(C)c2)ccc1O", "AC50": "23.3 µM (active)"}
{"smiles": "Cc1ccccc1OP(=O)(Oc1ccccc1C)Oc1ccccc1C", "outcome": "inactive"}
{"smiles": "C[C@]12CC[C@@H](O)C[C@@H]1CC[C@@H]1[C@@H]2CC[C@]2(C)C(=O)CC[C@@H]12", "outcome": "inactive"}
{"smiles": "O=C1C=CC(=O)c2ccccc21", "AC50": "38.6 µM (active)"}
{"smiles": "O=c1oc2ccccc2c(O)c1C(CC(O)c1ccc(-c2ccc(Br)cc2)cc1)c1ccccc1", "note": "(centres undefined)", "AC50": "23.9 µM (active)"}
{"smiles": "Clc1cccc(Cl)c1Cl", "outcome": "inactive"}
{"smiles": "Cc1ccccc1OP(=O)(Oc1ccccc1)Oc1ccccc1", "outcome": "inactive"}
{"smiles": "CCCCCCCCCCCCc1cccc(S(=O)(=O)O)c1", "AC50": "15.9 µM (active)"}
